# Measurements from PubChem BioAssay AID1619 (SRMLSC, 2009).
# In all, about 220,000 compounds went through this assay and about 830 (0.38%) were called active. The list is a sample of the results. Results with a measured potency or affinity are listed apart. Unmarked numbers belong to inactive results.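 Rule for the calls: active = compound inhibiting the enzyme by more than half at any dose during confirmatory dose-response retesting; inconclusive = strong single-dose inhibitors picked by rank but not retested; inactive = the rest.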
# Molecular target: Leucine aminopeptidase (Plasmodium falciparum (isolate 3D7)) (UniProt Q8IL11)
# Sequence (Q8IL11 whole entry, looked up): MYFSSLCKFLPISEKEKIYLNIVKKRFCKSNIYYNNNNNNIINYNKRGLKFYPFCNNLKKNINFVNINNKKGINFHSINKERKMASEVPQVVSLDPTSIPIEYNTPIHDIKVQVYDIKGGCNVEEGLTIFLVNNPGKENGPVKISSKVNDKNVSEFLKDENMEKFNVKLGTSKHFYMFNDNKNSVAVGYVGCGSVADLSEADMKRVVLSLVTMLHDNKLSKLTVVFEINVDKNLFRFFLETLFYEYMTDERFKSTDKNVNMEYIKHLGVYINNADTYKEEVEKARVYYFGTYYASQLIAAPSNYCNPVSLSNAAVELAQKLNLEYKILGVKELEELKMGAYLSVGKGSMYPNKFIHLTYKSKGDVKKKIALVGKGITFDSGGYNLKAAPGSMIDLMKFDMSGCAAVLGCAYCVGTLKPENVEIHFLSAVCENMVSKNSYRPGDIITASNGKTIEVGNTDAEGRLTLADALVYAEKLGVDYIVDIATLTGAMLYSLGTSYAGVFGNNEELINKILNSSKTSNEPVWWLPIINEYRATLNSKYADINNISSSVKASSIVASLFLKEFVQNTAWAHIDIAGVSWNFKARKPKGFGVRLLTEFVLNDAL
# Assay: P. falciparum M17LAP inhibitors, primary screen, biochemical, fluorogenic H-Leu-NHMec substrate, 1536-well (AID 1619);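 note: plate controls were full reaction with DMSO carrier for no effect and no enzyme background for full effect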
# Conditions: recombinant M17LAP, H-Leu-NHMec fluorogenic kinetic assay; at 30 µM; hits give high values
row,SMILES,inhibition [%]
1,Cc1cc(Cl)ccc1C(=O)C1CCCN(C(=O)CCn2cnnn2)C1 (stereo not drawn),5.92
2,CCOc1ccccc1C1C(C#N)=C(N)Oc2n[nH]c(CC)c21 (stereo not drawn),29.4
3,CCCc1[nH]nc2c1C(c1ccccc1OCC)C(C#N)=C(N)O2 (stereo not drawn),8.34
4,CCOC(=O)N1CCC(N2C(=O)c3ccccc3C2Nc2ccc3c(c2)OCCO3)CC1 (stereo not drawn),-7.29
5,CCn1c(-c2cc(-c3ccc(C)cc3)nc3ccccc23)n[nH]c1=S,-3.9
6,CCCCS(=O)(=O)N1CN(S(=O)(=O)CCCC)C2NC(=O)NC21 (stereo not drawn),0.79
7,CCCc1cc(=O)oc2c(C)c(OCc3nn[nH]n3)ccc12,-5.76
8,CCCCc1cc(=O)oc2c(C)c(OCc3nn[nH]n3)ccc12,6.82
9,O=C(NC1CCCCC1)c1ccccc1NC(=S)NC(=O)C1CC1,5.81
10,S=C(Nc1ccccc1)Nc1ccccc1-n1cccc1,-5.63
11,Cc1ccnc(SCC(=O)Nc2sc3c(c2C#N)CCCC3)n1,2.01
12,N#Cc1c(NC(=O)CSc2ncn(-c3ccccc3)n2)sc2c1CCCC2,9.47
13,Cc1nnc(SCC(=O)Nc2sc3c(c2C#N)CCCC3)[nH]c1=O,52.5
14,Cc1csc(SCC(=O)Nc2sccc2C#N)n1,0.5
15,N#Cc1c(NC(=O)CSC2=NCCS2)sc2c1CCCC2,19.2
16,Cn1cnnc1SCC(=O)Nc1sccc1C#N,-7.3
17,Cn1cnnc1SCC(=O)Nc1sc2c(c1C#N)CCCCC2,11.7
18,N#Cc1c(NC(=O)CSc2nc(N)cc(=O)[nH]2)sc2c1CCCCCC2,4.49
19,O=C1CC(C(=O)NCc2ccccc2)C2(CCCC2)O1 (stereo not drawn),-0.86
20,COc1ccc(C2C(C(=O)N3CCCCC3)c3ccccc3C(=O)N2C)cc1 (stereo not drawn),-0.86
21,CCOC(=O)c1sc(NC(=O)CSc2nc(C)cc(C)c2C#N)c(C#N)c1C,-17.4

row,SMILES,inhibition [%]
1,CCOC(=O)c1sc(NC(=O)CSc2nc(C)cc(C)n2)c(C#N)c1C,-1.79
2,Cc1ccc(OCC(=O)OC2CCS(=O)(=O)C2)cc1 (stereo not drawn),1.23
3,CN1C(=O)c2ccc(N3CCCC3)cc2C1=O,22.5
4,CN(C)c1ccc2c(=O)[nH][nH]c(=O)c2c1,5.67
5,O=C(Nc1ccc(Br)cc1Cl)NC1CC1,-4.66
6,CC(CCc1ccccc1)NC(=O)c1cccs1 (stereo not drawn),-2.09
7,Cc1ccc2c(CC(=O)N3CCN(S(=O)(=O)c4ccc5c(c4)OCCO5)CC3)coc2c1,-3.86
8,Cc1ccccc1/C=N/NC(=O)Cn1nnc(N)n1,-9.27
9,COc1ccc2sc(N(CCN(C)C)C(=O)/C=C/c3cccs3)nc2c1,1.07
10,CC1=NN(C(=O)CSCc2ccccc2)C(O)(c2ccc(F)cc2)C1 (stereo not drawn),6.76
11,CCOC(=O)c1c(NC(=O)C2C3CCC(O3)C2C(=O)O)sc2c1CCCC2 (stereo not drawn),14.3
12,COC(=O)c1c(NC(=O)C2CC2)sc2c1CCCC2,-6.73
13,CCOC(=O)c1c(NC(=O)C2CCCCC2C(=O)O)sc2c1CCCCC2 (stereo not drawn),33.7
14,COC(=O)c1c(NC(=O)C2C3CCC(C3)C2C(=O)O)sc2c1CCCCC2 (stereo not drawn),56.4
15,COc1ccc(NC(=S)N(CCN2CCOCC2)Cc2cc3cc4c(cc3[nH]c2=O)OCCO4)cc1,10.8
16,Cc1nnc(SCC(=O)NC(=O)NCc2ccco2)s1,-1.14
17,Cc1ccccc1Nc1nnc(SCC(=O)NCc2ccco2)s1,45.1
18,CCOc1ccc(S(=O)(=O)c2c(C(=O)c3ccccc3)cnc3cc4c(cc23)OCCO4)cc1,1.82
19,O=C(CCS(=O)(=O)Cc1ccccc1F)N1CCc2ccccc2C1,6.01
20,COc1ccccc1N1CCN(c2ccc(N3C(=O)CCC3=O)cc2[N+](=O)[O-])CC1,-4.52
21,COc1ccc(OCC#CCN2CC(C)OC(C)C2)cc1 (stereo not drawn),-3.27

row,SMILES,inhibition [%]
1,O=C(N/N=C\c1ccc(-c2ccc([N+](=O)[O-])cc2)o1)C1COc2ccccc2O1 (stereo not drawn),1.94
2,O=C(N/N=C/c1ccc(-c2ccc([N+](=O)[O-])cc2)o1)c1cccnc1,4.87
3,CC(C)(C)c1ccc2c(c1)OC(C(=O)N/N=C\c1ccc(-c3cccc(C(=O)O)c3)o1)CO2 (stereo not drawn),7.12
4,Nc1nonc1C(=O)N/N=C/c1ccc(-c2cccc(C(=O)O)c2)o1,30.2
5,CCOP(C)(=O)C1(C(=O)OCc2ccccc2)CC1 (stereo not drawn),-6.01
6,COc1cccc(CNc2ccc([N+](=O)[O-])cc2C)c1,6.82
7,O=C1/C(=C/c2ccc(N3CCCC3)cc2)NC(=S)N1C1CC1,-10.7
8,CC(C)CN1C(=O)/C(=C/c2cccs2)NC1=S,35.9
9,O=C(CC1C(=O)NCCN1C(=O)c1ccc(F)cc1)OCc1ccccc1 (stereo not drawn),-6.93
10,Cc1ccc(CNC(=O)CN2CCCC(C)C2)cc1 (stereo not drawn),8.72
11,Cc1[nH]nc2c1C(c1ccoc1)C(C#N)=C(N)O2 (stereo not drawn),21.9
12,COc1ccc(-c2[nH]nc3c2C(c2ccoc2)C(C#N)=C(N)O3)cc1 (stereo not drawn),27.9
13,COc1cccc(-c2[nH]nc3c2C(c2ccsc2)C(C#N)=C(N)O3)c1 (stereo not drawn),35.3
14,COc1cc(-c2[nH]nc3c2C(c2ccoc2)C(C#N)=C(N)O3)cc(OC)c1OC (stereo not drawn),24
15,O=C(Nc1nnc(-c2ccccn2)o1)c1ccc(Br)cc1,8.43
16,COCC(C)NC(=O)c1cc2cccc([N+](=O)[O-])c2[nH]1 (stereo not drawn),11.6
17,NC(=O)N[C@@H](Cc1c[nH]c2ccccc12)C(=O)OCC(=O)N1CCCCC1,-0.49
18,O=C(O/N=C(\c1ccccc1)c1ccncc1)c1ccccc1Cl,3.91
19,CC(C)Cn1c2ccccc2c2cc(C(=O)O)ccc21,1.66
20,COc1ccc(-c2csc(N)n2)cc1,-1.01
21,COc1ccc(-c2nc(N)n[nH]2)cc1,2.51
